Parameters in all cases: scale not given: direction of the effect not stated beside the values
Assay [1] addresses Protein translocase subunit SecA (Escherichia coli (strain K12)) (UniProt P10408). Kind of assay: Assay to Identify E. coli SecA ATPase Inhibitors. The assay is classed as functional. The conditions noted are these: 30 µM.
Assay [2] concerns the target T1, Ubiquitin-activating enzyme e1, putative (Leishmania donovani (strain BPK282A1)) (UniProt E9BSI1).
T1 sequence (whole entry): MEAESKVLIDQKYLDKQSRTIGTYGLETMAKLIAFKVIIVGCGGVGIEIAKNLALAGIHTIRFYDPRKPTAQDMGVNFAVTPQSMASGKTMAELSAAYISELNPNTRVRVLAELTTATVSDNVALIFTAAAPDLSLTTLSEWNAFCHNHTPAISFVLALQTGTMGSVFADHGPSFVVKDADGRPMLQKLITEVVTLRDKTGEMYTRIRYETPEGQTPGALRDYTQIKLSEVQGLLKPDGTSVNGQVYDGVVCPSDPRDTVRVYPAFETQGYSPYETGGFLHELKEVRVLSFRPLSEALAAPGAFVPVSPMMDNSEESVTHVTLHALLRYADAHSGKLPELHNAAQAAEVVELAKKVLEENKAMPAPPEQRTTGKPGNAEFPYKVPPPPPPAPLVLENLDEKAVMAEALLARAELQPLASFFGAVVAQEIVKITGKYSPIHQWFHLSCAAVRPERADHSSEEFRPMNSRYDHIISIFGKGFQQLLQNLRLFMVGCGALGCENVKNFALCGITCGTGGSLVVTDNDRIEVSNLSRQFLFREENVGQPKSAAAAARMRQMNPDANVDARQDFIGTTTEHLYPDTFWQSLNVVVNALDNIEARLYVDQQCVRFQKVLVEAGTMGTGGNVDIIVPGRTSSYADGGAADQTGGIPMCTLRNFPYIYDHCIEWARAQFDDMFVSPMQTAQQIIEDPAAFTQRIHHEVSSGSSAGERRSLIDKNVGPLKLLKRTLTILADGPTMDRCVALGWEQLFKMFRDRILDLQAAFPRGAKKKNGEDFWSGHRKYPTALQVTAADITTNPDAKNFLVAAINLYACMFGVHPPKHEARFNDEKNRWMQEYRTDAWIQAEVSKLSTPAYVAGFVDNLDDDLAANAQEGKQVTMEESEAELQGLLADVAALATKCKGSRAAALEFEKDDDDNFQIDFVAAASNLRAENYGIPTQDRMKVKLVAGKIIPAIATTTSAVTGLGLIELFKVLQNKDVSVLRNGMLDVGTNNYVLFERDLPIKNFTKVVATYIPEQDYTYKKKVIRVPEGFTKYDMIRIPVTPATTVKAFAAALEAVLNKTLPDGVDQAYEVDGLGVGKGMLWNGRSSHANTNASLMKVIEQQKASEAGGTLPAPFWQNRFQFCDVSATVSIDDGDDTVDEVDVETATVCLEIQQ
Kind of assay: Leishmania donovani Ubiquitin Activating Enzyme (LdE1). The assay is classed as functional. Particulars: 30 µM.

Assay [3] has as its target AMP-activated protein kinase, AMPK (Homo sapiens) (UniProt P54646+O43741+P54619+Q9UGJ0+Q9Y478+Q13131+Q9UGI9). Kind of assay: AMP-dependent Kinase enzyme assay. An in vitro enzyme assay that detects ADP turnover that is directly proportional to AMPK activity. This uses naive AMPK that is activated during the assay with MK-8722. The assay is classed as functional. The conditions noted are these: 30 µM.

Assay [4] concerns the target Sialic acid-binding Ig-like lectin 9 (Homo sapiens) (UniProt Q9Y336). Put plainly: Hs-Siglec9 ALPHAscreen SOP 20170721. The conditions noted are these: 10 µM.
Assay [5] has as its system Trypanosoma cruzi. Kind of assay: Trypanosoma cruzi phosphomannomutase and mannose-1-phosphate guanylyltransferase assay. The conditions noted are these: 10 µM. It is filed as functional.
For assay [6], the target named is T2, Arginase-2, mitochondrial (Homo sapiens) (UniProt P78540).
T2 sequence (whole entry): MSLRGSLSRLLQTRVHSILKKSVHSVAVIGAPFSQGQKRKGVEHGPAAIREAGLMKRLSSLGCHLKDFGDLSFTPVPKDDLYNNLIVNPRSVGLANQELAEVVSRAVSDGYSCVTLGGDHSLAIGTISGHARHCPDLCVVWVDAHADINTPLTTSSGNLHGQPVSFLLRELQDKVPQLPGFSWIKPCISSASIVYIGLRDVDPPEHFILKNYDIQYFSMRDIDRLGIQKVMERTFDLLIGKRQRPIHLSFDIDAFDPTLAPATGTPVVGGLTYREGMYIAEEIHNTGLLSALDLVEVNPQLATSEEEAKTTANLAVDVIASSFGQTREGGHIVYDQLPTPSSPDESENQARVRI
Put plainly: in vitro enzyme assay to detect the production of urea directly proportional to the activity of Arginase II. Also: in the data most compounds retested in dose-response had high values. The assay is classed as functional. The conditions noted are these: 33.3 µM.

In assay [7] the target is T3, Proteasome subunit beta (Trypanosoma cruzi) (UniProt O96673).
T3 sequence (whole entry): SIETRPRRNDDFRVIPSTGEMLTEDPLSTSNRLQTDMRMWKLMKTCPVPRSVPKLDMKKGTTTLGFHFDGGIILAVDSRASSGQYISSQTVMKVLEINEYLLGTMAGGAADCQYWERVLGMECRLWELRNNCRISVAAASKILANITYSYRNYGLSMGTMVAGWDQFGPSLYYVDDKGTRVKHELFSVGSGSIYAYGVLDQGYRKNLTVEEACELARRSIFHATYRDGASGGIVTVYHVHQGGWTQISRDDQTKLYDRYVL
Kind of assay: Trypanosoma cruzi proteasome chymotrypsin-like activity (TcProtChymo) assay. Also: in the data most compounds retested in dose-response had high values. Particulars: 9.37 µM. It is filed as functional.

For assay [8], the species on record is Homo sapiens. Kind of assay: To identify inhibition of the IFN signalling (Jak-Stat) pathway via expression of an eGFP reporter gene under the control of an IFN-stimulated response element (ISRE) containing MxA promoter. The assay is classed as functional. The conditions noted are these: 30 µM.
Assay [9] deals with T4, Tyrosyl-tRNA synthetase, putative (Trypanosoma cruzi (strain CL Brener)) (UniProt Q4DSP6).
T4 sequence (whole entry): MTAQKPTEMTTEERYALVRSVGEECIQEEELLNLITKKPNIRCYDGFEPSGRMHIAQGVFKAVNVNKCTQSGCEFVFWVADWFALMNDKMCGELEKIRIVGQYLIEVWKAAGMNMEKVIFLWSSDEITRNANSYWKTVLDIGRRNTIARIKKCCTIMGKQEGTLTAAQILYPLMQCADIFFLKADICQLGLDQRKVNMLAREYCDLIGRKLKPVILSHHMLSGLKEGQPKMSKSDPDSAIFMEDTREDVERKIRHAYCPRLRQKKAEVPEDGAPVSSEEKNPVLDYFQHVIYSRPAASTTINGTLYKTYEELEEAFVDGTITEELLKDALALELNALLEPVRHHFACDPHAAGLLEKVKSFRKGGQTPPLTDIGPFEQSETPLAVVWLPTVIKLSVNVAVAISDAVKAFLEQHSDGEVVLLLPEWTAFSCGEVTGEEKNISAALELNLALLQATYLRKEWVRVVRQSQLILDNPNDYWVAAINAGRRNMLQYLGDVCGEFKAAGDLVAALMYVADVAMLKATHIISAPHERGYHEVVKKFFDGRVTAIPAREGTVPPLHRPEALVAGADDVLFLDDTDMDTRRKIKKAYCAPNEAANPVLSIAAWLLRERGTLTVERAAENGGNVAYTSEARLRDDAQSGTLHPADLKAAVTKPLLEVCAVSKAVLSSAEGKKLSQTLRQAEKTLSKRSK
Kind of assay: Trypanosoma cruzi tyrosyl tRNA synthetase (TcYRS) _High Tyrosine SOP. Also: in the data most compounds retested in dose-response had high values. The conditions noted are these: 30 µM. The assay is classed as functional.

The target in assay [10] is T4, Tyrosyl-tRNA synthetase, putative (Trypanosoma cruzi (strain CL Brener)). Kind of assay: Trypanosoma cruzi tyrosyl tRNA synthetase (TcYRS) SOP. Particulars: 30 µM. It is filed as functional.
The target in assay [11] is Chromo domain-containing protein 1 (Saccharomyces cerevisiae (strain ATCC 204508 / S288c) (Baker's yeast)) (UniProt P32657). Put plainly: ScCHD-1 Enzyme Inhibition Assay. Also: in the data most compounds retested in dose-response had high values. The conditions noted are these: 30 µM. The assay is classed as functional.

For part of these data: Entries with a potency or affinity are not part of this list.

Chain of Chromo domain-containing protein 1 (Saccharomyces cerevisiae (strain ATCC 204508 / S288c) (Baker's yeast)) (P32657 whole entry, the tested form may be a part): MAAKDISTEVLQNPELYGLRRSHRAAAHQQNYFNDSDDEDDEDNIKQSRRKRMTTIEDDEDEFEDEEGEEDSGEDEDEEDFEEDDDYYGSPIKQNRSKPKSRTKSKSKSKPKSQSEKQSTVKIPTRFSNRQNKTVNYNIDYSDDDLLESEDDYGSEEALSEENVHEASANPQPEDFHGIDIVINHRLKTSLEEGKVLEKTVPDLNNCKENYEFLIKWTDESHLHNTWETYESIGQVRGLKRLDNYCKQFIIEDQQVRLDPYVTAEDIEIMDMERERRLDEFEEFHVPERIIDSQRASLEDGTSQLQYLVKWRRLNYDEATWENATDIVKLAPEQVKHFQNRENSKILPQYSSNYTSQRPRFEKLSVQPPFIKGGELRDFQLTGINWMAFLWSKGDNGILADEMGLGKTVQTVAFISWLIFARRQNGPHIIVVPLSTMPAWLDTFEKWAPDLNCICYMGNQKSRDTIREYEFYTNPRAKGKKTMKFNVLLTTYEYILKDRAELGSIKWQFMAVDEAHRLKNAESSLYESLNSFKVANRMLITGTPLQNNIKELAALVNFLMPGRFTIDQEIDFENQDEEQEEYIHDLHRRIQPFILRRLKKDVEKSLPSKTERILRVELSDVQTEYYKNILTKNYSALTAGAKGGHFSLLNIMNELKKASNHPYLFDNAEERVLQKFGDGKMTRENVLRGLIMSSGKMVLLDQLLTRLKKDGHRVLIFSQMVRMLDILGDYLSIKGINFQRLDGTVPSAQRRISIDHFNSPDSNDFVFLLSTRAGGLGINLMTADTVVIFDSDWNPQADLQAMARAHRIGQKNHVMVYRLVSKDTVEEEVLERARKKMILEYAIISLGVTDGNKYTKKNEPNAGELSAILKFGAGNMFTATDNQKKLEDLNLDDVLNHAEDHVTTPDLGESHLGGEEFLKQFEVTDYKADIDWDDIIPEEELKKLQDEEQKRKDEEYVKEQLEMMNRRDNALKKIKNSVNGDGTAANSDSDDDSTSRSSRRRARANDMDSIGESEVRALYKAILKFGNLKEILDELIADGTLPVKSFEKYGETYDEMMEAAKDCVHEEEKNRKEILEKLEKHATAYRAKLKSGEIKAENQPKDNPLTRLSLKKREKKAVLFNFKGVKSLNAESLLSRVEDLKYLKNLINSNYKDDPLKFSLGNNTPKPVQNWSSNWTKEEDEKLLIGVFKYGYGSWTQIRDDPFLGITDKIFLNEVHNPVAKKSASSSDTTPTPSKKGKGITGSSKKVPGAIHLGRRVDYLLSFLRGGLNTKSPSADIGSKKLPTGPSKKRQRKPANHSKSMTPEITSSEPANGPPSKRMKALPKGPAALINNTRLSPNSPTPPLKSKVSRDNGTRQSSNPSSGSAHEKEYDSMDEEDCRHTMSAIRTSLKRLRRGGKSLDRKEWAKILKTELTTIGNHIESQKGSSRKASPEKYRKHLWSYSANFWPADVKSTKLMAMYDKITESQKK
Chain of Protein translocase subunit SecA (Escherichia coli (strain K12)) (P10408 whole entry): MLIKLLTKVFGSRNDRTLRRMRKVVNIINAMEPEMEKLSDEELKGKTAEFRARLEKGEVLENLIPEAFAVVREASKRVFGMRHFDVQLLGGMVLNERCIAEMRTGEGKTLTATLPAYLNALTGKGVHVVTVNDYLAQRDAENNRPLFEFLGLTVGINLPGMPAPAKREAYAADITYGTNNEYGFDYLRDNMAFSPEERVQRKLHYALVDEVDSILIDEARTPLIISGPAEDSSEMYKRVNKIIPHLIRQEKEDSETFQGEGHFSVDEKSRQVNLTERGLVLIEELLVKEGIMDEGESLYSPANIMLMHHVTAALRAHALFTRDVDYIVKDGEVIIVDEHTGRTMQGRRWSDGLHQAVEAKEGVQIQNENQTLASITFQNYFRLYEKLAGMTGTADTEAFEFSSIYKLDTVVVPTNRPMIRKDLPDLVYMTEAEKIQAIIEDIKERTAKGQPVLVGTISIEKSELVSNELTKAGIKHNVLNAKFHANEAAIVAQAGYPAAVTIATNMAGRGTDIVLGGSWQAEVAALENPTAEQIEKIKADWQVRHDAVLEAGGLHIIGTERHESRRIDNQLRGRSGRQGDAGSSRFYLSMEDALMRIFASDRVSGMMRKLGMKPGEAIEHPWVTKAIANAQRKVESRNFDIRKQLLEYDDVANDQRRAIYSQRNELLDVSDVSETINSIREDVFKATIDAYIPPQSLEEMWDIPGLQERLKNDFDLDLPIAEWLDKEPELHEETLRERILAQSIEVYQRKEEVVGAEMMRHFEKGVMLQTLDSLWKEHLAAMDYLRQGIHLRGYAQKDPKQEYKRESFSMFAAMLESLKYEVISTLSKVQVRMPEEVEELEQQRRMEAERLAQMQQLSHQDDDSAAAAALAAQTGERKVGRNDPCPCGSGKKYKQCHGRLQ
Chain of Sialic acid-binding Ig-like lectin 9 (Homo sapiens) (Q9Y336 whole entry): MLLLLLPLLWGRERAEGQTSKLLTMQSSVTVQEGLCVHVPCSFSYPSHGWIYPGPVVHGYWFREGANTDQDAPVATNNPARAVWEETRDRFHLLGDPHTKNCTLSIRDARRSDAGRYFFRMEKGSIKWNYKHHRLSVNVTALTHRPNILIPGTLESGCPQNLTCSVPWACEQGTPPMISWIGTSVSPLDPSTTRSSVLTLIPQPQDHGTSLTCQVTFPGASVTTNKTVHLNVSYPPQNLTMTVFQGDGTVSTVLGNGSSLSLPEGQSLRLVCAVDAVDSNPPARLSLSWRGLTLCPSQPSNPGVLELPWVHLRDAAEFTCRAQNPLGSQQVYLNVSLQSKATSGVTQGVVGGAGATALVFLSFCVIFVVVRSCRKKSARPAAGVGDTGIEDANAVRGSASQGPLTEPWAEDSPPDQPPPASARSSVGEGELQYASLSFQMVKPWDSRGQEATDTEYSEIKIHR

For `O=C(NCC(F)(F)F)C1CSCN1S(=O)(=O)c1ccc(F)cc1` (centres undefined), the Percent Effect in assay [1] is -4.1%; in [2], 16.5%; in assay [3], 4.27%; in [4], -0.453%; in assay [5] it was 1.33%; in assay [6] it was -4.95%. The Percent Effect in assay [7] is 16.5%; in [8] it was 7.19%; in [9], 13.5%; in [10] it was 30.4%; in assay [11], -28%.

As for `CCN(CCC(F)(F)F)C(=O)Nc1cccc(N2CCOCC2)c1`, the Percent Effect was -2.27% in assay [1]; 5.41% in assay [2]; -8.53% in assay [3]; 14.9% in [4]; 2.12% in [5]; -2.38% in assay [6]. The Percent Effect in assay [7] is 5.52%; in [8], 16.4%; in [9] it was 2.65%; in [10], 7.32%; in [11], -3.36%.

Turning to `CC(C)CN(C)c1ccc(C(=O)N2CCCC2c2cnn(C)c2)cn1` (centres undefined), the Percent Effect was -0.585% in assay [1]; 5.26% in [2]; -6.48% in assay [3]; -6.28% in assay [4]; 3.46% in [5]; 1.44% in [6]. Also, the Percent Effect was 8.71% in assay [7]; 11.2% in assay [8]; 7.39% in assay [9]; 23.5% in assay [10]; -10.4% in assay [11].

As to `CN(C)CCN(Cc1cccc(C(F)(F)F)c1)C(=O)c1cc[nH]n1`, the Percent Effect was 1.05% in assay [1]; -4.17% in [2]; -0.743% in assay [3]; -0.91% in [4]; -4.57% in [5]; 2.65% in assay [6]. Further, the Percent Effect in [7] is 5.61%; in assay [8], 6.86%; in [9] it was -3.16%; in [10], -10.3%; in assay [11] it was -3.17%.

As to `Cc1csc(C2CCCN(C(=O)c3ccc(=O)n(C)n3)C2)n1` (centres undefined), the Percent Effect was -1.5% in assay [1]; 0% in assay [2]; -1.05% in assay [3]; -7.99% in [4]; -4.2% in assay [5]; 2.23% in [6]. Also, the Percent Effect was 1.97% in assay [7]; -5.09% in [8]; -1.07% in [9]; -1.24% in assay [10]; -2.21% in [11].

`c1csc(-c2nc(CN3CCOC(Cn4cncn4)C3)cs2)c1` (centres undefined): the Percent Effect in assay [1] is -4.12%; in [2], 7.89%; in assay [3] it was -2.14%; in assay [4], 1.07%; in [5] it was -3.83%; in assay [6], 0%. Also, the Percent Effect in assay [7] was 15.5%; in [8], -10.6%; in assay [9] it was 4.43%; in assay [10], 6.17%; in [11], -6.35%.

Turning to `Cc1cnn(CC2CN(Cc3nc(-c4ccoc4)no3)CCO2)c1` (centres undefined), the Percent Effect in assay [1] was -2.87%; in assay [2], 8.11%; in assay [3] it was -1.58%; in assay [4], 1.14%; in assay [5] it was 7.08%; in assay [6] it was 0.401%. Besides, the Percent Effect in assay [7] was 2.16%; in assay [8], 13.1%; in assay [9], 3.45%; in [10] it was 11.1%; in assay [11], -9.57%.

As for `COc1ccc(C2CCCN2C(=O)NCCNc2ncccn2)cc1` (centres undefined), the Percent Effect was 0.96% in assay [1]; 2.74% in assay [2]; -8.6% in [3]; -2.28% in assay [4]; -7.83% in [5]; 6.36% in assay [6]. For the same molecule, the Percent Effect in assay [7] is 19.3%; in [8], 16.6%; in assay [9], 5.38%; in assay [10], 12.5%; in [11] it was -6.8%.

As to `COCC(=O)N1CCN(C(=O)c2scnc2C)CC1`, the Percent Effect in assay [1] is -4.41%; in assay [2], 7.89%; in assay [3], 1.74%; in assay [4] it was 5.01%; in assay [5], 2.82%; in assay [6], -4.73%. The Percent Effect in [7] amounted to 12.4%; in [8], 19.8%; in assay [9], 1.06%; in [10] it was 10.4%; in assay [11], 0.643%.

Values taken from ChEMBL document CHEMBL3988442, “University of Dundee, Small-Polar-MMV Screening Library” (2021).
